Results filed as inconclusive are left out. Calls of active or inactive are those of the source. Calls come from the whole dose curve; as a rule, active = well fitted inhibition curve with a large enough effect; inconclusive = small, poorly fitted or top-dose-only effect; inactive = no such curve, though single readings can be large or run the other way.
Assay: InCell qHTS Assay for Inhibitors of the mTORC1 Signaling Pathway in MEF (Tsc2-/-, p53-/-) Cells: Hit Validation;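 note: phospho-S6 Ser235/236 signal normalized to propidium iodide cell count per well; nearly all actives have a fitted effect of over 75% in size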
Details: phospho-rpS6 immunofluorescence, 24 h; activity change, negative = inhibition: at 38.3 µM (top of the series)
Potency is the fitted concentration of half-maximal effect.

**Q.** Which Potency does the source give for `CCOc1ccc(NC(=O)CSc2oc(-c3ccc(F)cc3)nc2S(=O)(=O)c2ccc(C)cc2)cc1` here?
**A.** The Potency was 4.65 µM (active).

**Q.** For `COc1cccc(C(=O)CC2(O)C(=O)N(Cc3ccccc3)c3ccccc32)c1` (stereo not drawn), which activity change, negative = inhibition is on record?
**A.** Its activity change, negative = inhibition is -100%.

**Q.** For `COc1ccc(N(Cc2ccccc2)C(=O)c2nc(S(C)(=O)=O)ncc2Cl)cc1`, which Potency is on record?
**A.** The Potency was 3.69 µM (active).

**Q.** With `COc1ccc(OCC(O)Cn2c(=N)n(CCN3CCCCC3)c3ccccc32)cc1` (stereo not drawn) as the molecule, how does the activity change, negative = inhibition read?
**A.** Its activity change, negative = inhibition is -100%.

**Q.** Which activity change, negative = inhibition does the source give for `Brc1ccc(Nc2c3c(nc4nncn24)CCC3)cc1` here?
**A.** Its activity change, negative = inhibition is -100%.

**Q.** Which activity change, negative = inhibition does the source give for `C#CCN1C(=O)C(O)(CC(=O)c2ccc(OC)c(OC)c2)c2cc(Br)ccc21` (stereo not drawn) here?
**A.** Its activity change, negative = inhibition is -100%.

**Q.** With `CC1=Nc2cc(C(=O)NCCc3ccc(Cl)cc3)ccc2Sc2ccc(C)cc21` as the molecule, how does the activity change, negative = inhibition read?
**A.** Its activity change, negative = inhibition is -100%.

**Q.** For `Cc1cccc(CS(=O)(=O)c2ncc(Cl)c(C(=O)NCc3ccccc3)n2)c1`, which Potency is on record?
**A.** Its Potency is 10.4 µM (active).

**Q.** With `COc1ccc(-c2nc(S(=O)(=O)c3ccc(Cl)cc3)c(N3CCCCCC3)o2)cc1` as the molecule, how does the activity change, negative = inhibition read?
**A.** Its activity change, negative = inhibition is -100%.

**Q.** With `CCOc1cc(C(=O)Nc2ccc(-c3cn4cccnc4n3)cc2)cc(OCC)c1OCC` as the molecule, how does the activity change, negative = inhibition read?
**A.** The activity change, negative = inhibition was -100%.

**Q.** With `CSc1ccc(CCNC(=O)C(C)n2nc(C)c3sc4ccccc4c3c2=O)cc1` (stereo not drawn) as the molecule, how does the activity change, negative = inhibition read?
**A.** The activity change, negative = inhibition was -100%.

**Q.** Which activity change, negative = inhibition does the source give for `O=C(Nc1ccc(F)c(Cl)c1)c1cc(S(=O)(=O)N2CCCc3ccccc32)ccc1F` here?
**A.** Its activity change, negative = inhibition is -100%.

**Q.** With `CC(C)CCNC(=O)c1cccc(Nc2nc3ccccc3n3nnnc23)c1` as the molecule, how does the Potency read?
**A.** The Potency was 4.14 µM (active).

**Q.** Which activity change, negative = inhibition does the source give for `COc1ccc(CCN2C(=O)c3[nH]nc(-c4ccccc4O)c3C2c2ccc(OC)c(OC)c2)cc1` (stereo not drawn) here?
**A.** The activity change, negative = inhibition was -100%.

**Q.** Which Potency does the source give for `CC1C(=O)N2CCCc3cc(S(=O)(=O)Nc4ccc(Br)cc4F)cc1c32` (stereo not drawn) here?
**A.** The Potency was 14.7 µM (active).

**Q.** Which activity change, negative = inhibition does the source give for `Cc1c(C(=O)OC2CCCCC2)[nH]c2c1C(=O)CC(c1ccccc1)C2` (stereo not drawn) here?
**A.** Its activity change, negative = inhibition is -24.8%.

**Q.** With `CC(CNC(=O)c1ccc(Nc2nc3ccccc3n3nnnc23)cc1)c1ccccc1` (stereo not drawn) as the molecule, how does the activity change, negative = inhibition read?
**A.** The activity change, negative = inhibition was -100%.

**Q.** With `Cc1cc(OCC(=O)Nc2cc(-c3nc4ccccc4[nH]3)ccc2C)ccc1Cl` as the molecule, how does the activity change, negative = inhibition read?
**A.** The activity change, negative = inhibition was -100%.

**Q.** For `Cc1ccc(C(=O)CC2(O)C(=O)N(Cc3ccccc3F)c3ccccc32)cc1` (stereo not drawn), which activity change, negative = inhibition is on record?
**A.** The activity change, negative = inhibition was -100%.

**Q.** With `CCCCN(C)CCNC(=O)c1cc2c(=O)n(C)c3ccccc3c2n1C` as the molecule, how does the activity change, negative = inhibition read?
**A.** The activity change, negative = inhibition was -100%.

**Q.** Which activity change, negative = inhibition does the source give for `CCCCOc1cccc(C(=O)N2CCN(CCc3ccncc3)CC2)c1` here?
**A.** Its activity change, negative = inhibition is -100%.

**Q.** Which Potency does the source give for `CCS(=O)(=O)c1ncc(Cl)c(C(=O)Nc2ccccc2)n1` here?
**A.** The Potency was 2.61 µM (active).

**Q.** With `O=C1c2[nH]nc(-c3ccccc3O)c2C(c2ccc(Cl)cc2)N1CCc1ccccc1` (stereo not drawn) as the molecule, how does the activity change, negative = inhibition read?
**A.** The activity change, negative = inhibition was -21.4%.

**Q.** For `CCOc1ccc(CCNC(=O)CCc2c(C)nc3cc(-c4ccccc4OC)nn3c2C)cc1`, which activity change, negative = inhibition is on record?
**A.** The activity change, negative = inhibition was -100%.

**Q.** Which activity change, negative = inhibition does the source give for `CCC(C)NC(=O)c1sc2nc(C)c(C(=O)Nc3ccc(C)cc3C)c(-c3ccc(Cl)cc3)c2c1N` (stereo not drawn) here?
**A.** The activity change, negative = inhibition was -100%.

**Q.** With `COC(=O)c1c(C)oc2ccc(N(C(=O)c3ccncc3)S(=O)(=O)c3ccc(OC)cc3)cc12` as the molecule, how does the activity change, negative = inhibition read?
**A.** The activity change, negative = inhibition was -25.4%.

**Q.** With `Cc1ccc(C2c3c(-c4ccccc4O)n[nH]c3C(=O)N2CCc2ccccc2)cc1` (stereo not drawn) as the molecule, how does the activity change, negative = inhibition read?
**A.** Its activity change, negative = inhibition is -100%.

**Q.** For `CCOc1ccc(S(=O)(=O)N(C(C)=O)c2ccc3oc(C)c(C(=O)OC)c3c2)cc1`, which activity change, negative = inhibition is on record?
**A.** Its activity change, negative = inhibition is -100%.

**Q.** For `CCc1cnc2c(c1SCC(=O)NCc1ccc(F)cc1)c(=O)n(C)c(=O)n2C`, which activity change, negative = inhibition is on record?
**A.** Its activity change, negative = inhibition is -100%.

**Q.** Which activity change, negative = inhibition does the source give for `COc1ccc(C(=O)Nc2ccc3c(c2)N(C)C(=O)c2ccccc2S3)cc1OC` here?
**A.** Its activity change, negative = inhibition is -100%.

**Q.** Which activity change, negative = inhibition does the source give for `COc1cc(NC(=O)Cn2nc(C(F)(F)F)c3c2CCCC3)c(OC)cc1Cl` here?
**A.** Its activity change, negative = inhibition is -100%.

**Q.** For `CCCN1C(=O)C(O)(CC(=O)c2ccc(C(C)C)cc2)c2ccccc21` (stereo not drawn), which activity change, negative = inhibition is on record?
**A.** The activity change, negative = inhibition was -100%.

**Q.** Which activity change, negative = inhibition does the source give for `Cc1nn(C(C)C(=O)NC2CCC(C)CC2)c(=O)c2c1sc1ccccc12` (stereo not drawn) here?
**A.** Its activity change, negative = inhibition is -100%.

**Q.** Which activity change, negative = inhibition does the source give for `CCOc1ccc(/C=C/c2nc3ccccc3n2S(=O)(=O)c2cccc(Cl)c2)cc1` here?
**A.** Its activity change, negative = inhibition is -100%.

**Q.** Which activity change, negative = inhibition does the source give for `CCN(c1ccccc1)S(=O)(=O)c1cc(C(=O)Nc2ccc(Br)cc2)ccc1F` here?
**A.** The activity change, negative = inhibition was -100%.

**Q.** For `CCCOC(=O)c1c(C)oc2c1cc(NS(=O)(=O)c1ccc(OCC)cc1)c1ccccc12`, which activity change, negative = inhibition is on record?
**A.** The activity change, negative = inhibition was -15.2%.

**Q.** With `COc1ccc(OC)c(NC2=C(c3ccccc3)C(=O)c3ccccc32)c1` as the molecule, how does the activity change, negative = inhibition read?
**A.** The activity change, negative = inhibition was -9.58%.

**Q.** For `CCN(CC)c1ccc(NC(=O)CN(C)S(=O)(=O)c2cccc3nsnc23)c(C)c1`, which activity change, negative = inhibition is on record?
**A.** Its activity change, negative = inhibition is -100%.
